{"source": "PubChem BioAssay (EPA / NIEHS)", "key": {"[1]": {"target": "Paired box protein Pax-6 (Homo sapiens) (UniProt P26367)", "sequence (P26367 whole entry, looked up)": "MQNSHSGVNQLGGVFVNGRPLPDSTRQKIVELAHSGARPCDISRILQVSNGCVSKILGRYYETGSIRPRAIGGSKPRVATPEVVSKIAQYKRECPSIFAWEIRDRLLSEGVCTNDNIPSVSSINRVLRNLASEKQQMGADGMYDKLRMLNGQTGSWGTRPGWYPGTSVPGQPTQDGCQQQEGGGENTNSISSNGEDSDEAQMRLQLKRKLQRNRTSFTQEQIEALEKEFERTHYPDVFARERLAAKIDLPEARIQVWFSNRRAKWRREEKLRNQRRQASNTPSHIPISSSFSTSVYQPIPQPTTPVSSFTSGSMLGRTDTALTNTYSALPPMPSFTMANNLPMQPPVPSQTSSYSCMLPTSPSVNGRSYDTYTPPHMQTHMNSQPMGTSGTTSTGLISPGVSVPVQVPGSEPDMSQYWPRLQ", "assay": "ATG_Pax6_CIS: Attagene CIS-FACTORIAL HepG2 Assay for human Paired Box 6 (PAX6) (AID 2282956)", "conditions": "HepG2 CIS-FACTORIAL PAX6 reporter transcription, RNA readout; actives raise or lower the signal", "how_it_was_run": "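Readout: reporter transcript fluorescence after RT-PCR and capillary electrophoresis. Cells: HepG2, transiently transfected with cis-regulated MRTUs. Exposure 24 h. Gain or loss of signal fitted bidirectionally relative to DMSO.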"}, "[2]": {"assay": "ATG_PXRE_CIS: Attagene CIS-FACTORIAL HepG2 Assay for human Pregnane X Receptor Element (PXRE) (AID 2282957)", "conditions": "HepG2 Attagene CIS-FACTORIAL PXRE reporter, mRNA; actives raise or lower the signal", "how_it_was_run": "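Endogenous transcription factor activity in HepG2 was gauged through induction of reporter mRNA driven by a cis-regulating promoter element, sampled 24 h post-treatment. Activity was fitted in both directions against DMSO negative control.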"}, "[3]": {"assay": "ATG_PPRE_CIS: Attagene CIS-FACTORIAL HepG2 Assay for human Peroxisome Proliferator-activated Response Element (PPRE) (AID 2282958)", "conditions": "HepG2 PPRE cis-element reporter, Attagene transcription factor profiling; actives raise or lower the signal", "how_it_was_run": "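HepG2 cells are transiently transfected with multiplexed cis-promoter reporter units to report endogenous PPAR activity. After 24 h dosing, reporter mRNA is read by RT-PCR and capillary electrophoresis. Fitting is bidirectional against DMSO.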"}, "[4]": {"assay": "ATG_RORE_CIS: Attagene CIS-FACTORIAL HepG2 Assay for human RAR-related Orphan Receptor Element (RORE) (AID 2282959)", "conditions": "HepG2 Attagene cis-factorial RORE reporter, mRNA; actives raise or lower the signal", "how_it_was_run": "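HepG2 cells carrying transiently transfected cis-regulated reporter units; RORE-driven reporter mRNA quantified 24 h post-dosing by RT-PCR, 6-FAM primer extension, HpaI digestion and capillary electrophoresis. Bidirectional fit versus DMSO.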"}, "[5]": {"assay": "ATG_Sox_CIS: Attagene CIS-FACTORIAL HepG2 Assay for human SRY-box transcription factor (SOX) (AID 2282960)", "conditions": "HepG2 Attagene cis-factorial SOX reporter, mRNA; actives raise or lower the signal", "how_it_was_run": "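HepG2 cells transiently transfected with multiple cis-regulated reporter units, then dosed for 24 h. Reporter mRNA quantified by RT-PCR, fluorescent labelling, HpaI digestion and capillary electrophoresis; bidirectional fit versus DMSO.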"}, "[6]": {"target": "Transcription factor Sp1 (Homo sapiens) (UniProt P08047)", "sequence (P08047 whole entry, looked up)": "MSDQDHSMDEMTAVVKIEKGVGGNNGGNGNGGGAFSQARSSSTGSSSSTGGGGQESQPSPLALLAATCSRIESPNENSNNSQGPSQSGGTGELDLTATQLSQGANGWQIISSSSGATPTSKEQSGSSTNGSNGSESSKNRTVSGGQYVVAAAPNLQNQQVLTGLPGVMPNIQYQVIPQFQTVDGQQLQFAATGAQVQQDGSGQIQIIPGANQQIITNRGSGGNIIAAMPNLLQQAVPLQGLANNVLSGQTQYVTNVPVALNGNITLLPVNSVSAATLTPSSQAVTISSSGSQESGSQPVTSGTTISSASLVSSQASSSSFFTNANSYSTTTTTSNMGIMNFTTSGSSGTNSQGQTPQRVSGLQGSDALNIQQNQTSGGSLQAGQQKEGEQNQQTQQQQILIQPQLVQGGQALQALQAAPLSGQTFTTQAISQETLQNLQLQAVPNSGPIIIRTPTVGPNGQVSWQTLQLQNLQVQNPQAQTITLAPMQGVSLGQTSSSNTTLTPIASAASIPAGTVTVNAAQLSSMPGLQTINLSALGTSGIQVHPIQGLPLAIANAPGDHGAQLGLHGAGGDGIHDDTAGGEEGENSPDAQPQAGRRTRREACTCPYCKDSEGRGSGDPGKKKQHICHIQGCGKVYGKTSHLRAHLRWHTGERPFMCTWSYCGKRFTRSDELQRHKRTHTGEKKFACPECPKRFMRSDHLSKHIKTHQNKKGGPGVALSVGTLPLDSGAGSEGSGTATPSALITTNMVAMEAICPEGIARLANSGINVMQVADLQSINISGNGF", "assay": "ATG_Sp1_CIS: Attagene CIS-FACTORIAL HepG2 Assay for human Specificity Protein 1 (Sp1) (AID 2282961)", "conditions": "HepG2 Sp1 cis-reporter transcription, actives raise or lower the signal", "how_it_was_run": "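HepG2 cells transiently transfected with multiplexed cis-regulated reporter constructs, chemical exposure 24 h. Reporter mRNA quantified by RT-PCR with capillary electrophoresis; bidirectional fit relative to DMSO.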"}, "[7]": {"assay": "ATG_SREBP_CIS: Attagene CIS-FACTORIAL HepG2 Assay for human Sterol Regulatory Element Binding (SREBP) (AID 2282962)", "conditions": "HepG2 Attagene cis-factorial SREBP reporter, mRNA; actives raise or lower the signal", "how_it_was_run": "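Readout: fluorescent reporter-transcript peaks resolved by capillary electrophoresis after RT-PCR. Cells were human HepG2 carrying transfected cis-promoter reporter constructs, dosed for 24 h. Gain or loss of signal was fitted against DMSO controls.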"}, "[8]": {"target": "Signal transducer and activator of transcription 3 (Homo sapiens) (UniProt P40763)", "sequence (P40763 whole entry, looked up)": "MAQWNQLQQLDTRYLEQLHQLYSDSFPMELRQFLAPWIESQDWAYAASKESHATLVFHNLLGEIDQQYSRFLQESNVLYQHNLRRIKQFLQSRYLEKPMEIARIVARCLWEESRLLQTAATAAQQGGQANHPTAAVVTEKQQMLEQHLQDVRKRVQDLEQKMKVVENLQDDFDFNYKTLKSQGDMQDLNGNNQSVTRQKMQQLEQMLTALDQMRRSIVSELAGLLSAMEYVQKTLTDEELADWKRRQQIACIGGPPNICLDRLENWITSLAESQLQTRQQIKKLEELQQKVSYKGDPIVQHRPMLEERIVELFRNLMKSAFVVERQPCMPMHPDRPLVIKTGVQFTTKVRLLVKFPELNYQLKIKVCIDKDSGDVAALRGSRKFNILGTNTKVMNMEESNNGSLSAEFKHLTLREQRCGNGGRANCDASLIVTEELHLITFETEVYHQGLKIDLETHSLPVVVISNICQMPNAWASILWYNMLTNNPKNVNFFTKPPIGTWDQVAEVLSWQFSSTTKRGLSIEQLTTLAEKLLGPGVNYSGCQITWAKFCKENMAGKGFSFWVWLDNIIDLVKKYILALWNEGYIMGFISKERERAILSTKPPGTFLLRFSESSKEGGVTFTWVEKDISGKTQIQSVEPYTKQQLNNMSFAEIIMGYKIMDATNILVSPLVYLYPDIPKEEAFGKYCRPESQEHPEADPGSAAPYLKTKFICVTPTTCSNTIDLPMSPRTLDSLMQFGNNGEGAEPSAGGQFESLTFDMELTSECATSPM", "assay": "ATG_STAT3_CIS: Attagene CIS-FACTORIAL HepG2 Assay for human Signal Transducer and Activator of Transcription 3 (STAT3) (AID 2282963)", "conditions": "HepG2, Attagene cis-factorial STAT3 reporter transcription; actives raise or lower the signal", "how_it_was_run": "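Uses human liver HepG2 transiently carrying cis-regulated reporter transcription units. Following 24 h dosing, reporter mRNA induction was detected by RT-PCR and capillary electrophoresis, analysed bidirectionally versus DMSO.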"}, "[9]": {"assay": "ATG_TA_CIS: Attagene CIS-FACTORIAL HepG2 Assay for human TA Basal Promoter (AID 2282964)", "conditions": "HepG2 Attagene CIS-factorial TA basal promoter reporter; actives raise or lower the signal", "how_it_was_run": "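Transient MRTU transfection of HepG2 preceded 24 h compound exposure. Reporter mRNA levels were then read by RT-PCR with capillary electrophoresis, and this background-control endpoint was fitted bidirectionally to DMSO.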"}, "[10]": {"assay": "ATG_TCF_b_cat_CIS: Attagene CIS-FACTORIAL HepG2 Assay for human T-Cell-Factor with beta-catenin (TCF/b-cat) (AID 2282965)", "conditions": "HepG2 TCF/beta-catenin cis-reporter transcription, actives raise or lower the signal", "how_it_was_run": "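HepG2 cells transiently transfected with multiple cis-promoter-regulated reporter transcription units, so endogenous transcription factor activity is measured. Reporter mRNA read 24 hours after dosing by RT-PCR, fluorescent labelling and capillary electrophoresis; bidirectional fitting against DMSO.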"}, "[11]": {"assay": "ATG_TAL_CIS: Attagene CIS-FACTORIAL HepG2 Assay for human TAL Basal Promoter (AID 2282966)", "conditions": "HepG2 Attagene cis-factorial TAL promoter reporter; actives raise or lower the signal", "how_it_was_run": "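Endogenous transcription-factor activity is sensed in HepG2 cells through transfected cis-promoter reporter constructs. After 24 h dosing, reporter transcripts are quantified by RT-PCR and capillary electrophoresis. Gain or loss of signal is fitted relative to DMSO.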"}, "[12]": {"assay": "ATG_TGFb_CIS: Attagene CIS-FACTORIAL HepG2 Assay for human Transforming Growth Factor (TGF) (AID 2282967)", "conditions": "HepG2 Attagene CIS TGFb reporter, mRNA transcription; actives raise or lower the signal", "how_it_was_run": "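After a 24-hour incubation with compound, transfected HepG2 cells were lysed for RNA; reporter cDNA was amplified, fluorescently end-labeled and separated by CE. DMSO served as baseline for bidirectional fits.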"}, "[13]": {"assay": "ATG_VDRE_CIS: Attagene CIS-FACTORIAL HepG2 Assay for human Vitamin D Receptor Element (VDRE) (AID 2282968)", "conditions": "HepG2 VDRE cis-reporter transcription, actives raise or lower the signal", "how_it_was_run": "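Transfected HepG2 reporter cells, chemical treatment 24 h. RNA isolated, cDNA amplified with reporter-specific primers, products analysed by capillary electrophoresis. Endpoint fitted in both directions versus DMSO.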"}, "[14]": {"target": "Estrogen receptor (Homo sapiens) (UniProt P03372)", "sequence (P03372 whole entry, looked up, the tested form may be a part)": "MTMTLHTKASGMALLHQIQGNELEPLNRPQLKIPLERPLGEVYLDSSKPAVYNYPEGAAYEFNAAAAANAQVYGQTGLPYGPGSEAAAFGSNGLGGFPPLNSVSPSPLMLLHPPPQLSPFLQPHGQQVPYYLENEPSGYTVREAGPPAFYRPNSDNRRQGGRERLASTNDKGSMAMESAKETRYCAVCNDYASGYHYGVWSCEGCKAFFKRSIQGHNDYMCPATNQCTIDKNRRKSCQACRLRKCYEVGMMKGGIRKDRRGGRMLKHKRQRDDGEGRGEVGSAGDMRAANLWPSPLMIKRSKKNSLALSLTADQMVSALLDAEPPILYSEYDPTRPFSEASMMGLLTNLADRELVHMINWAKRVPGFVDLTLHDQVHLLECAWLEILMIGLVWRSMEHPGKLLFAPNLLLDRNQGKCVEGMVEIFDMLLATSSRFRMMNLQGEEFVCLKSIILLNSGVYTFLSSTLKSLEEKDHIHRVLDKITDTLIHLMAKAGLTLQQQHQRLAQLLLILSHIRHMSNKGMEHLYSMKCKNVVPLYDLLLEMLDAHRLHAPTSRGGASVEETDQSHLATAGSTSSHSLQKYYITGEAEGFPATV", "assay": "ATG_ERa_TRANS: Attagene TRANS-FACTORIAL HepG2 Assay for human Estrogen Receptor alpha (ERa) (AID 2282970; active = hit-call score of the fitted dose curve at least 0.9, where 1 is the maximum)", "conditions": "HepG2 Attagene TRANS ERa GAL4 reporter, mRNA", "how_it_was_run": "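Transfected HepG2 cells carrying GAL4-UAS-driven reporter units were dosed for 24 hours. Total RNA was reverse-transcribed, reporter sequences PCR-amplified, FAM-labelled, HpaI-digested and resolved by capillary electrophoresis. Increases over DMSO control defined activity.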"}, "[15]": {"target": "X-box-binding protein 1 (Homo sapiens) (UniProt P17861)", "sequence (P17861 whole entry, looked up, the tested form may be a part)": "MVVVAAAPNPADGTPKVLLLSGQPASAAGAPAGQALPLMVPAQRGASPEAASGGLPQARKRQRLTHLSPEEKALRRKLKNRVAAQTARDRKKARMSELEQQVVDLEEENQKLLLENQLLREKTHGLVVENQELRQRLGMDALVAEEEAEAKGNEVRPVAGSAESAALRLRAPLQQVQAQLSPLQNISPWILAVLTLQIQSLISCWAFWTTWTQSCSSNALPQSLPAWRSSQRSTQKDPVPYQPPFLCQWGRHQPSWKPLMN", "assay": "ATG_Xbp1_CIS: Attagene CIS-FACTORIAL HepG2 Assay for human X-box Binding Protein 1 (XBP1) (AID 2282972)", "conditions": "HepG2 XBP1 cis-element reporter, Attagene multiplex; actives raise or lower the signal", "how_it_was_run": "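Read-out: fluorescent reporter mRNA fragments resolved by capillary electrophoresis after RT-PCR. Human HepG2 liver cells carried transfected cis-promoter reporter units and were exposed to chemicals for 24 hours. Gain or loss of signal fitted relative to DMSO baseline.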"}, "[16]": {"assay": "ATG_M_19_TRANS: Attagene TRANS-FACTORIAL HepG2 Assay for M19 Transcription Factor (Internal Marker) (AID 2282974; active = hit-call score of the fitted dose curve at least 0.9, where 1 is the maximum)", "conditions": "HepG2 Attagene TRANS-FACTORIAL M19 internal marker reporter", "how_it_was_run": "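HepG2 transiently transfected with GAL4-UAS multiplex reporter constructs, exposed 24 h; reporter RNA quantified by RT-PCR, 6-FAM labeling, HpaI digestion and capillary electrophoresis; internal background marker fitted upward versus DMSO.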"}, "[17]": {"target": "Steroid hormone receptor ERR1 (Homo sapiens) (UniProt P11474)", "sequence (P11474 whole entry, looked up, the tested form may be a part)": "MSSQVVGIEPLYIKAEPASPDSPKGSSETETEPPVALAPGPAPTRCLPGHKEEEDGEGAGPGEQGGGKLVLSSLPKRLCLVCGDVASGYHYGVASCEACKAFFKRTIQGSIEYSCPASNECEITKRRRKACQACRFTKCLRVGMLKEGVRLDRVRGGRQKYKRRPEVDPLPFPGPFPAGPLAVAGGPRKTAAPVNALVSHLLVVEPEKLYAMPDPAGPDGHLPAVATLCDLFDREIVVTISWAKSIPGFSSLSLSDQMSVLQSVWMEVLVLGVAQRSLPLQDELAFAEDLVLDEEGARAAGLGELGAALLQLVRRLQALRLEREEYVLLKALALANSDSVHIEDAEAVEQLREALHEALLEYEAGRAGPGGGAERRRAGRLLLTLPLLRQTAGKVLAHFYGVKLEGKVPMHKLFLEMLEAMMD", "assay": "ATG_ERRa_TRANS: Attagene TRANS-FACTORIAL HepG2 Assay for human Estrogen-Related Receptor alpha (ERRa) (AID 2282971; active = hit-call score of the fitted dose curve at least 0.9, where 1 is the maximum)", "conditions": "HepG2 Attagene TRANS reporter, ERRa transactivation", "how_it_was_run": "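HepG2 cells were transiently transfected with multiple GAL4-UAS reporter units, then dosed with compound for 24 h. Total RNA was reverse-transcribed, reporter cDNA PCR-amplified and fluorescently labelled, and fragments resolved by capillary electrophoresis; induction was compared with DMSO.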"}, "[18]": {"assay": "ATG_PBREM_CIS: Attagene CIS-FACTORIAL HepG2 Assay for human Phenobarbital-responsive Enhancer Module (PBREM) (AID 2282955)", "conditions": "HepG2 PBREM cis-reporter, Attagene multiplexed transcription; actives raise or lower the signal", "how_it_was_run": "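HepG2 cells transiently transfected with multiple cis-regulated reporter units measure endogenous transcription factor activity; 24 h compound exposure. Reporter mRNA quantified by RT-PCR, fluorescent labelling, HpaI digestion and capillary electrophoresis; bidirectional fit versus DMSO.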"}}, "note": "Inconclusive results are not listed. Active and inactive are the calls of the source. The calls were made as follows, unless noted: active = hit-call score of the fitted dose curve at least 0.9, where 1 is the maximum; inactive = score below 0.9."}
{"smiles": "Cc1nc(N(C)C)nc(OC(=O)N(C)C)c1C", "values": [{"measurement": "outcome", "setting": "[1]", "result": "inactive"}, {"measurement": "AC50", "setting": "[2]", "result": "50 µM (active)"}, {"measurement": "outcome", "setting": "[3]", "result": "inactive"}, {"measurement": "outcome", "setting": "[4]", "result": "inactive"}, {"measurement": "outcome", "setting": "[5]", "result": "inactive"}, {"measurement": "outcome", "setting": "[6]", "result": "inactive"}, {"measurement": "outcome", "setting": "[7]", "result": "inactive"}, {"measurement": "outcome", "setting": "[8]", "result": "inactive"}, {"measurement": "outcome", "setting": "[9]", "result": "inactive"}, {"measurement": "outcome", "setting": "[10]", "result": "inactive"}, {"measurement": "outcome", "setting": "[11]", "result": "inactive"}, {"measurement": "outcome", "setting": "[12]", "result": "inactive"}, {"measurement": "outcome", "setting": "[13]", "result": "inactive"}, {"measurement": "outcome", "setting": "[14]", "result": "inactive"}, {"measurement": "outcome", "setting": "[15]", "result": "inactive"}, {"measurement": "outcome", "setting": "[16]", "result": "inactive"}]}
{"smiles": "N#Cc1c[nH]cc1-c1cccc2c1OC(F)(F)O2", "values": [{"measurement": "outcome", "setting": "[1]", "result": "inactive"}, {"measurement": "AC50", "setting": "[2]", "result": "11.6 µM (active)"}, {"measurement": "AC50", "setting": "[3]", "result": "13.2 µM (active)"}, {"measurement": "outcome", "setting": "[4]", "result": "inactive"}, {"measurement": "AC50", "setting": "[5]", "result": "3.85 µM (active)"}, {"measurement": "outcome", "setting": "[6]", "result": "inactive"}, {"measurement": "outcome", "setting": "[7]", "result": "inactive"}, {"measurement": "outcome", "setting": "[8]", "result": "inactive"}, {"measurement": "outcome", "setting": "[9]", "result": "inactive"}, {"measurement": "outcome", "setting": "[10]", "result": "inactive"}, {"measurement": "outcome", "setting": "[11]", "result": "inactive"}, {"measurement": "outcome", "setting": "[12]", "result": "inactive"}, {"measurement": "AC50", "setting": "[13]", "result": "17.5 µM (active)"}, {"measurement": "AC50", "setting": "[14]", "result": "2.84 µM (active)"}, {"measurement": "outcome", "setting": "[17]", "result": "inactive"}, {"measurement": "AC50", "setting": "[15]", "result": "4.63 µM (active)"}, {"measurement": "outcome", "setting": "[16]", "result": "inactive"}]}
{"smiles": "C=CCOC(=O)C(C)(C)OC(=O)c1cc(-n2c(=O)cc(C(F)(F)F)n(C)c2=O)ccc1Cl", "values": [{"measurement": "outcome", "setting": "[18]", "result": "inactive"}, {"measurement": "outcome", "setting": "[1]", "result": "inactive"}, {"measurement": "AC50", "setting": "[2]", "result": "1.49 µM (active)"}, {"measurement": "outcome", "setting": "[3]", "result": "inactive"}, {"measurement": "outcome", "setting": "[4]", "result": "inactive"}, {"measurement": "outcome", "setting": "[5]", "result": "inactive"}, {"measurement": "outcome", "setting": "[6]", "result": "inactive"}, {"measurement": "outcome", "setting": "[7]", "result": "inactive"}, {"measurement": "outcome", "setting": "[8]", "result": "inactive"}, {"measurement": "outcome", "setting": "[9]", "result": "inactive"}, {"measurement": "outcome", "setting": "[10]", "result": "inactive"}, {"measurement": "outcome", "setting": "[11]", "result": "inactive"}, {"measurement": "outcome", "setting": "[12]", "result": "inactive"}, {"measurement": "outcome", "setting": "[13]", "result": "inactive"}, {"measurement": "outcome", "setting": "[15]", "result": "inactive"}, {"measurement": "outcome", "setting": "[16]", "result": "inactive"}]}
